High-throughput results: PubChem, National Center for Advancing Translational Sciences (NCATS)
Hits are enriched below; roughly 19% of the tested compounds scored in any of these assays.
IL1B secr inh – inflammasome signaling inhibition, IL-1 beta readout; THP-1 LPS/ATP IL-1B secretion, AlphaLISA, 16 h; active compounds read low; activity change, % at 57.5 µM; actives 4.7% (n = 360,000); in the data active means activity change below about -50%; inconclusive means mostly about -30% to -49%
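Secreted IL-1B measured by AlphaLISA bead assay after 16 h compound exposure of THP-1 cells; compounds (final up to 57.5 uM) added 1 h before LPS (250 ng/mL) and ATP (1.25 mM) stimulation; lower signal means less secretion.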
HT1080 IDH1KD tx – kills HT-1080 cells with IDH1 knockdown. HT-1080 IDH1 knockdown viability, ATP luminescence, 48 h. Potency, µM (series often up to 46.1 µM), actives largely listed as cytotoxic. actives 2% (n = 360,000). AID 686971
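% activity derives from luminescence (CellTiter-Glo), normalised to DMSO and no-cell wells. HT-1080-IDH1KD cells, 750/well, had 48 h compound exposure at 37 °C.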
TDP1 cell noCPT – qHTS for Inhibitors of human tyrosyl-DNA phosphodiesterase 1 (TDP1): qHTS in cells in absence of CPT. DT40 Tdp1-/- hTDP1 cells, no CPT, ATP luminescence, 48 h. Potency, µM (top dose mostly 46.2 µM), most hits filed as inhibitors. AID 686978, 2013. actives 15% (n = 420,000); further: nearly all actives have a fitted effect of over 55% in size
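Growth of hTDP1-complemented DT40 Tdp1-knockout cells is measured by ATP luminescence after at least 48 hr compound exposure at 37 °C, with DMSO substituting for the 20 nM CPT used in the parallel screen.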
TDP1 cell CPT – DT40-hTDP1 cell growth loss with CPT. chicken DT40 Tdp1-/-;hTDP1 cells + 20 nM CPT, ATP luminescence, 48 h. Potency, µM (doses to about 46.2 µM), most hits filed as inhibitors. actives 12% (n = 420,000); further: nearly all actives have a fitted effect of over 55% in size
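Cell growth measured by CellTiter-Glo luminescence after a minimum 48 h, 37 C compound exposure with 20 nM CPT in Tdp1-knockout DT40 cells stably expressing hTDP1, seeded 400/well; qHTS titration format.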
HT1080-NT tox – kills 2HG-producing HT-1080-NT fibrosarcoma cells | HT-1080-NT fibrosarcoma viability, CellTiter-Glo ATP luminescence, 48 h | Potency, µM (top dose mostly 46.1 µM), usual class: cytotoxic | actives 1.6% (n = 360,000);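 further: NT is the 2HG producing partner of a matched IDH1 knockdown line; nearly all actives have a fitted effect of over 55% in size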
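750 cells/well, RPMI + 5% FBS; 2 h settle, compound pin-transfer, 48 h at 37 degrees C. CellTiter-Glo 10 min RT, luminescence. Normalized to DMSO and media-only wells.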
Each line names hits and unclear results; the compound was inactive in the other large screens. Unless noted, the call rests on the fitted dose curve; in most records, active means well fitted curve in the direction sought with a large enough effect; inconclusive means small, poorly fitted or top-dose-only effect, or another doubt; inactive means no such curve, though single readings can be large; an effect the other way counts as inactive or inconclusive.

COc1cccc(/C=N/n2c(SC)nnc2-c2ccccc2)c1O	HT1080 IDH1KD tx inconclusive, TDP1 cell noCPT 16µM, TDP1 cell CPT 10µM, HT1080-NT tox inconclusive
Cc1ccc(C(=O)NCCc2nnc3n2CCN(C(=O)c2ccnc(Cl)c2)CC3)cc1	none (no result: IL1B secr inh, HT1080 IDH1KD tx, HT1080-NT tox)
CN1/C(=C\C(=O)CSc2nnc(N)s2)C(C)(C)c2ccccc21	TDP1 cell noCPT 21µM, TDP1 cell CPT inconclusive
Cc1ccc(NC(=O)N2CC3CCCN3c3ccccc32)c(C)c1 (stereo not drawn)	TDP1 cell noCPT 18µM, TDP1 cell CPT 23µM (no result: IL1B secr inh, HT1080 IDH1KD tx, HT1080-NT tox)
CCCc1nc2ccc(Cl)cn2c1Cc1ccccc1OC	HT1080 IDH1KD tx inconclusive, TDP1 cell noCPT 11.6µM, TDP1 cell CPT 7.31µM, HT1080-NT tox inconclusive
COc1ccc(C(=O)Nc2ccc(S(=O)(=O)Nc3cc(C)nc(C)n3)cc2)c(OC)c1	TDP1 cell noCPT 23µM, TDP1 cell CPT 21µM
O=C1CNC(=O)/C(=C/c2ccco2)N1	none
CC1CCN(CCCNC(=O)CN2C(=O)CSc3ccc(S(=O)(=O)N4CCC(C)CC4)cc32)CC1	IL1B secr inh inconclusive, TDP1 cell noCPT 15µM, TDP1 cell CPT inconclusive
Cc1cc(C(=O)N/N=C/c2cccn2C)no1	none
CC1CN(C(=O)c2cc(S(=O)(=O)N3CCN(c4ccccc4)CC3)ccc2Cl)CC(C)O1 (stereo not drawn)	TDP1 cell noCPT 2.1µM, TDP1 cell CPT 3.7µM
CC(=O)c1sc2nc(C)c3c(c2c1N)CCCC3	TDP1 cell noCPT inconclusive (no result: IL1B secr inh)
CCOC(=O)/C(N)=C/c1ncc(C(F)(F)F)cc1Cl	none
COCc1cc(C)nc(OCC(=O)N/N=C/c2ccc(O)cc2O)c1C#N	HT1080 IDH1KD tx inconclusive, TDP1 cell noCPT inconclusive
Cc1ccc(OC(C)C(=O)Nc2cc(C)on2)cc1 (stereo not drawn)	none
Fc1cccc(CSc2ccc3nnc(-c4cccnc4)n3n2)c1	TDP1 cell noCPT 16µM, TDP1 cell CPT inconclusive
COc1ccc2oc(=Nc3cc(F)ccc3F)c(C(N)=O)cc2c1	HT1080 IDH1KD tx inconclusive, TDP1 cell noCPT 4.6µM, TDP1 cell CPT 4.1µM, HT1080-NT tox inconclusive
O=C1c2ccccc2NC(c2ccc(Cl)cc2Cl)N1Cc1ccccc1 (stereo not drawn)	HT1080 IDH1KD tx inconclusive, TDP1 cell noCPT inconclusive, TDP1 cell CPT 23.1µM, HT1080-NT tox inconclusive
O=C(NCc1ccco1)C1CC(c2ccccc2C(F)(F)F)=NO1 (stereo not drawn)	TDP1 cell noCPT inconclusive, TDP1 cell CPT inconclusive
CC(C)c1cccc(C(C)C)c1NC(=O)CN1CCCC1	none
Cc1cc(OCC(=O)OCC(=O)N2CCCCC2)ccc1Cl	none
Cn1c(=O)[nH]c(=O)c2c1nc(Br)n2CC(O)COc1ccc(Cl)cc1 (stereo not drawn)	HT1080 IDH1KD tx inconclusive, TDP1 cell CPT inconclusive, HT1080-NT tox inconclusive
COC(=O)C1=C(C)NC(C)=C(C(=O)OC)C1c1ccc(-c2cc(Cl)ccc2Cl)o1	IL1B secr inh -68.0, HT1080 IDH1KD tx inconclusive
CCOc1ccc(-c2nc(CSCC(=O)NC3CCN(Cc4ccccc4)CC3)c(C)o2)cc1	HT1080 IDH1KD tx inconclusive, TDP1 cell noCPT inconclusive, TDP1 cell CPT 23µM
COc1ccc(OC)c(COC(=O)c2cc([N+](=O)[O-])ccc2N2CCOCC2)c1	HT1080 IDH1KD tx inconclusive, TDP1 cell noCPT 4.1µM, TDP1 cell CPT 7.3µM, HT1080-NT tox inconclusive
CC(=O)Cc1cc(O)c2ccccc2c1OC(=O)c1ccc(Br)cc1	TDP1 cell noCPT 21µM, TDP1 cell CPT 21µM
Cc1ccc(C(=O)NNC(=O)Cn2nnc3ccccc32)cc1	none
CC1(C)Cc2cccc(OC(=O)NC3CCCCC3)c2O1	TDP1 cell noCPT inconclusive, TDP1 cell CPT inconclusive
CCOc1ccc(-c2cc(C(=O)Nc3ccc4c(c3)OCCO4)c3ccccc3n2)cc1	HT1080 IDH1KD tx inconclusive, TDP1 cell noCPT 10.3µM, TDP1 cell CPT inconclusive, HT1080-NT tox inconclusive
CC(C)(C)NC(=O)C(c1ccncc1)N(C(=O)C1CSC(=O)C1)c1ccccc1 (stereo not drawn)	none
CC1CN(c2nc(-c3ccc(Br)cc3)nnc2-c2ccccc2)CC(C)N1 (stereo not drawn)	IL1B secr inh -105.4, TDP1 cell noCPT 10.3µM, TDP1 cell CPT 13µM
O=C(NCC1OCCc2ccccc21)c1ccc(NC(=O)c2ccccc2Cl)cc1 (stereo not drawn)	IL1B secr inh -73, TDP1 cell noCPT inconclusive
N=c1c2c(-c3ccccc3)c(-c3ccccc3)n(Cc3ccco3)c2ncn1CCCN1CCOCC1	IL1B secr inh -96, HT1080 IDH1KD tx 13µM, TDP1 cell noCPT 3.7µM, TDP1 cell CPT inconclusive, HT1080-NT tox inconclusive
CNCC(=O)Nc1ccc(Cl)c(C(F)(F)F)c1	TDP1 cell noCPT inconclusive
CCO[C@H]1OC(C(=O)NC2CC2)=C[C@@H](C2CCCCC2)[C@@H]1CCCO	TDP1 cell noCPT 23.1µM, TDP1 cell CPT 20.6µM
O=C(C[C@H]1C(=O)N(C2CCCCC2)C[C@@H]1Cc1ccccc1)Nc1ccccc1	IL1B secr inh inconclusive, TDP1 cell noCPT 16µM, TDP1 cell CPT inconclusive
COc1ccccc1-c1noc(CSc2nnc(Cc3ccccc3)n2-c2ccc(C)c(C)c2)n1	TDP1 cell noCPT 23.1µM, TDP1 cell CPT 16.4µM (no result: IL1B secr inh, HT1080 IDH1KD tx, HT1080-NT tox)
O=S(=O)(c1ccccc1)c1cnc(-c2ccccc2)nc1N1CCCCC1	TDP1 cell noCPT inconclusive, TDP1 cell CPT inconclusive
O=C(NNC(=S)Nc1ccc(Cl)cc1Cl)c1ccncc1	TDP1 cell noCPT 16.4µM
CC(C)NC(=O)N(C)C[C@H]1OCCCC[C@@H](C)Oc2ccc(N(C)C)cc2C(=O)N([C@H](C)CO)C[C@@H]1C	TDP1 cell noCPT inconclusive, TDP1 cell CPT inconclusive
CN(C)c1ccc(/C=C/c2nnnn2-c2ccccc2)cc1	IL1B secr inh inconclusive, TDP1 cell noCPT inconclusive, TDP1 cell CPT inconclusive
O=C(/C=C/c1ccccc1)N1CCN(c2c(Cl)cccc2[N+](=O)[O-])CC1	IL1B secr inh inconclusive, TDP1 cell noCPT 16µM, TDP1 cell CPT 23µM
COc1cc2cc(Oc3ccc4ccc(=O)oc4c3)c(=O)oc2cc1OC(=O)/C=C/c1ccccc1	none
CS(=O)(=O)n1nc(-c2ccco2)nc1NCc1ccccc1Cl	TDP1 cell noCPT 18µM, TDP1 cell CPT inconclusive (no result: IL1B secr inh, HT1080 IDH1KD tx, HT1080-NT tox)
CCOC(=O)c1ccc(NC(=O)CC2C(=O)N(c3cccc(OC)c3)C(=O)N2Cc2ccc(OC)cc2)cc1 (stereo not drawn)	TDP1 cell noCPT inconclusive, TDP1 cell CPT 21µM (no result: IL1B secr inh, HT1080 IDH1KD tx, HT1080-NT tox)
Cc1ccc(Cn2c(=O)n(CCc3ccccc3)c(=O)c3c(C)c(C)sc32)cc1	TDP1 cell noCPT inconclusive (no result: IL1B secr inh, HT1080 IDH1KD tx, HT1080-NT tox)
CC(=O)Nc1cccc(-c2ccnc3c2CC(C(=O)Nc2cccc(NS(C)(=O)=O)c2)O3)c1 (stereo not drawn)	none
COc1ccc(C(CNC(=O)c2cccc(S(=O)(=O)N3CCCC(C)C3)c2)N(C)C)cc1 (stereo not drawn)	IL1B secr inh -55, TDP1 cell CPT inconclusive
Cc1ccc(NCc2cc3cc4c(cc3n(CC(=O)Nc3ccc(C)cc3)c2=O)OCCO4)cc1	TDP1 cell noCPT 8.2µM, TDP1 cell CPT 7.3µM (no result: IL1B secr inh, HT1080 IDH1KD tx, HT1080-NT tox)
CCn1cc(C(=O)NN)c(=O)c2cc(F)c(N3CCOCC3)cc21	none
CN(c1ccccc1)S(=O)(=O)c1cccc(C(=O)Nc2cccc(C(=O)NC3CC3)c2)c1	TDP1 cell noCPT inconclusive, TDP1 cell CPT inconclusive
CCOc1ccc(NC(=O)C2CCN(S(=O)(=O)c3c(C)noc3/C=C/c3ccco3)CC2)cc1	TDP1 cell noCPT inconclusive (no result: IL1B secr inh, HT1080 IDH1KD tx, HT1080-NT tox)
